Source: PubChem BioAssay (NCATS)
Inconclusive results are not listed. Active and inactive are the calls of the source. Calls follow the shape of the dose curve; as a rule, active = well fitted curve in the direction sought with a large enough effect; inconclusive = small, poorly fitted or top-dose-only effect, or another doubt; inactive = no such curve, though single readings can be large; an effect the other way counts as inactive or inconclusive.

Legend:
[1] = molecular target: Luciferin 4-monooxygenase (Photinus pyralis) (UniProt P08659); experiment: Firefly luciferase counterscreen qHTS: Assay Interference Panel against the NCATS CANVASS Library (AID 1347363); also: series mostly up to about 57 µM
Outline: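 Purified P. pyralis luciferase was added to compounds (11-point series) preincubated 15 min at room temperature with substrate containing 0.013 mM D-luciferin and 0.013 mM ATP; luminescence was read after 5 min.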

[2] = KB-8-5-11 Cancer Cell Toxicity qHTS against the NCATS CANVASS Library (AID 1347364); also: nearly all actives have a fitted effect of over 75% in size
Outline: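 Natural products were titrated in 11 points onto KB-8-5-11 cells, 500 per well, and cytotoxicity was scored from CellTiter-Glo luminescence after 72 hr culture.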

[3] = SDT Cancer Cell Toxicity qHTS against the NCATS CANVASS Library (AID 1347365);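 also: SDT canine glioma cells 500 per well in 1536 well plates; series mostly up to about 46 µM; nearly all actives have a fitted effect of over 60% in size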
Outline: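 Dispense 500 SDT cells per well; pin-transfer compounds; incubate 72 hr at 37C, 5% CO2, 95% RH; add CellTiterGlo and read luminescence.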

[4] = KB-3-1 Cancer Cell Toxicity qHTS against the NCATS CANVASS Library (AID 1347366); also: series mostly up to about 46 µM; nearly all actives have a fitted effect of over 75% in size
Outline: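 Seed KB-3-1 cells at 500/well in DMEM with 10% FBS, add compounds, incubate 72 hr at 37C and 5% CO2, then add CellTiter-Glo and read luminescence after 10 minutes.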

[5] = G06 Cancer Cell Toxicity qHTS against the NCATS CANVASS Library (AID 1347368); also: series mostly up to about 46 µM; nearly all actives have a fitted effect of over 60% in size
Outline: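 Cytotoxicity toward canine glioma G06 cells is scored from cellular ATP via luminescence after 72 hr compound exposure at 500 cells/well.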

[6] = MCF7 Cancer Cell Toxicity qHTS against the NCATS CANVASS Library (AID 1347369)
Outline: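 Cytotoxicity is measured by ATP content: MCF7 cells at 500 per well receive an 11-point compound series and, after 72 hr at 37C, are lysed with CellTiterGlo for luminescence.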

[7] = qHTS for ATAD5 Antagonist screened against the NCATS CANVASS Library (AID 1347370);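 also: HEK293T cells carrying an ATAD5 luciferase reporter co-treated with 10 µM 5-fluorouridine; series mostly up to about 46 µM; nearly all actives have a fitted effect of over 65% in size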
Outline: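 HEK293T cells with a stably integrated ATAD5-controlled luciferase reporter were exposed to compounds (11-pt) alongside 10 uM 5-fluorouridine as ATAD5 stabilizer for 16hr at 37C. Viability was read by CellTiter-Fluor fluorescence, then ATAD5 by luminescence.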

[8] = J3T Cancer Cell Toxicity qHTS against the NCATS CANVASS Library (AID 1347371);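 also: J3T is a canine glioma cancer cell line seeded at 500 cells per well; series mostly up to about 46 µM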
Outline: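 Viability of the J3T glioma line from dog is scored by ATP luminescence after a 72 hr incubation with natural products.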

[9] = molecular target: Nuclear receptor subfamily 1 group I member 3 (Homo sapiens) (UniProt Q14994); experiment: qHTS for Constitutive Androstane Receptor (CAR) Antagonist screened against the NCATS CANVASS Library (AID 1347372);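 also: cells stimulated with 50 nM CITCO agonist so inhibition reflects antagonism; series mostly up to about 46 µM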
Outline: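 HepG2 cells stably carrying hCAR and a CYP2B6-2.2kb luciferase reporter were exposed to compounds plus 50 nM CITCO for 24hr at 37C. CAR activity was read by ONE-Glo luminescence, with viability measured first by CellTiter-Fluor.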

[10] = molecular target: Nuclear receptor subfamily 1 group I member 3 (Homo sapiens) (UniProt Q14994); experiment: qHTS for Constitutive Androstane Receptor (CAR) Agonist screened against the NCATS CANVASS Library (AID 1347373);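 also: every well also contained 1.5 µM PK11195 alongside the test compound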
Outline: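 CAR agonism is scored as CYP2B6-promoter luciferase induction in a double-stable transfected HepG2 line, where 1.5uM PK11195 is included in each well. Compounds were tested over a 24hr exposure.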

[11] = qHTS for Hypoxia signaling pathway (HIF-1) antagonists against the NCATS CANVASS Library (AID 1347374);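 also: HRE-bla ME-180 cells stimulated with cobalt chloride to stabilize HIF-1alpha; series mostly up to about 38 µM; nearly all actives have a fitted effect of over 60% in size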
Outline: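 HRE-bla ME-180 cells (2,000/well, 0.5% dialyzed FBS) were pre-incubated 5 h, then given an 11-point compound series plus CoCl2 (60 uM solution as added) for 17 h at 37C. CCF4 β-lactamase read (ex 405, em 460/530 nm) after 2 h at RT.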

[12] = qHTS for Hypoxia signaling pathway (HIF-1) agonists against the NCATS CANVASS Library (AID 1347375)
Outline: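 Inducers of HIF-1 signaling were detected in ME-180 cells bearing an HRE-driven beta-lactamase reporter after 17 h compound exposure. Activity came from CCF4-AM FRET emission ratio (460/530 nm) in qHTS format.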

[13] = qHTS for H2AX Agonists against the NCATS CANVASS Library (AID 1347378);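 also: phospho-H2AX S139 level in CHO-K1 lysates by TR-FRET emission ratio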
Outline: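 Following overnight seeding, CHO-K1 cells are incubated with a concentration series of compound for 3 hr at 37C (final DMSO 0.76%). Cells are then lysed, detection antibodies added, and emission ratio 665/620 nm recorded after 24 hr at room temperature.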

[14] = qHTS for Inflammasome Signaling Inhibitors: IL-1-beta AlphaLISA screen against the NCATS CANVASS Library (AID 1347379);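 also: human THP-1 cells primed with LPS then triggered with ATP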
Outline: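 Human THP-1 cells were pretreated 1 hr at 37 °C with compounds (up to 57.5 uM final), then stimulated with LPS (250 ng/mL final) and ATP (1.25 mM final). Secreted IL-1B was read by AlphaLISA after 16 hr.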

[15] = Inflammasome Signaling qHTS Counterscreen: IL-1-beta AlphaLISA counterscreen against the NCATS CANVASS Library (AID 1347381);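 also: cell-free check with purified IL-1β in medium and no THP-1 cells; series mostly up to about 57 µM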
Outline: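 To flag interference with the AlphaLISA read-out, a known amount of purified IL-1-beta (4 pg) replaced cell supernatant. Detection used anti-IL-1-beta acceptor beads, biotinylated antibody and streptavidin donor beads at room temperature.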

[16] = Cytotoxicity qHTS for assessment of Hepg2 cells membrane integrity screened against the NCATS CANVASS Library (AID 1347387)
Outline: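 Fluorescence proportional to lysed-cell number, from LDH leaking out of HepG2 cells exposed 5 hr at 37C to 0.59 nM - 46 uM compound (11-point qHTS), is measured after 10 min with CytoTox-ONE.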

[17] = qHTS for Activators of p53 Stress Response Pathway screened against the NCATS CANVASS Library (AID 1347388)
Outline: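 p53RE-bla HCT-116 cells (4000/well) were plated 5 h at 37C, exposed to compounds for 16 h at 37C over an 11-point concentration series, then loaded with CCF4 for 2 h at room temperature; 460/530 nm emission ratio read.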

[18] = qHTS assay for small molecule disruptors of mitochondrial membrane potential screened against the NCATS CANVASS Library (AID 1347389); also: series mostly up to about 46 µM; nearly all actives have a fitted effect of over 60% in size
Outline: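 Compounds tested in 11-point qHTS series on HepG2 cells for 1 hr; membrane-potential dye added for 30 min at 37C. Lower red-to-green ratio indicates loss of potential.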

[19] = qHTS for activators of Nrf2/ARE signaling pathway screened against the NCATS CANVASS Library (AID 1347391); also: nearly all actives have a fitted effect of over 60% in size
Outline: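 Cells carrying an ARE-driven beta-lactamase reporter (HepG2 background) are dosed for 16 h, then stained with CCF4. Cell viability in the same wells is measured by CellTiter-Glo luminescence.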

[20] = qHTS for activators of dead-cell proteases activity screened against the NCATS CANVASS Library (AID 1347392);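 also: luminescence from protease leaking out of membrane-damaged cells cleaving impermeant substrate; rising signal means more cytotoxicity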
Outline: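 HepG2 cells (2000/well) attached 18 h at 37C, then exposed 5 h to compounds (11-point qHTS). Dead-cell protease activity read as luminescence from cell-impermeant AAF-aminoluciferin substrate after 15 min at room temperature.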

[21] = Vero-766 cells viability qHTS against the NCATS CANVASS Library: Counterscreen for Zika virus inhibition assay (AID 1347394)
Outline: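 This cytotoxicity counterscreen uses African green monkey Vero 766 cells in the absence of Zika virus. Compounds are incubated with cells for 72 h, and ATP-based luminescence reports viability.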

[22] = qHTS for inhibitors of Wild type Zika virus screened against the NCATS CANVASS Library (AID 1347396);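 also: ATP luminescence of surviving cells so rescue from viral cell killing; series mostly up to about 46 µM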
Outline: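 Vero 766 (African green monkey) cells, 1000 per well, attached overnight, then compounds were added in an 11-point series before wild-type Zika virus infection. After 72 h at 37C, cell viability was read as CellTiter Glo luminescence.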

Measured: Potency

Chain of Nuclear receptor subfamily 1 group I member 3 (Homo sapiens) (Q14994 whole entry, looked up): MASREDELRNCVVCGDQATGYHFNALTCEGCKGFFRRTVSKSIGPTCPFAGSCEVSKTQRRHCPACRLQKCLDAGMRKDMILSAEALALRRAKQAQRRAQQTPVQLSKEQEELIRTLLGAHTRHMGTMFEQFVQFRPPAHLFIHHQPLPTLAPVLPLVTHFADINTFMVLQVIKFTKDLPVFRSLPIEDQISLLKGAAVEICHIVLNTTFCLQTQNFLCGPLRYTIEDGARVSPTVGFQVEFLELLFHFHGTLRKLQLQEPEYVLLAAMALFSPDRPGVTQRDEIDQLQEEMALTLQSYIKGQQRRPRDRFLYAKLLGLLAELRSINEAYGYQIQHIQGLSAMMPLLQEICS
Chain of Luciferin 4-monooxygenase (Photinus pyralis) (P08659 whole entry, looked up): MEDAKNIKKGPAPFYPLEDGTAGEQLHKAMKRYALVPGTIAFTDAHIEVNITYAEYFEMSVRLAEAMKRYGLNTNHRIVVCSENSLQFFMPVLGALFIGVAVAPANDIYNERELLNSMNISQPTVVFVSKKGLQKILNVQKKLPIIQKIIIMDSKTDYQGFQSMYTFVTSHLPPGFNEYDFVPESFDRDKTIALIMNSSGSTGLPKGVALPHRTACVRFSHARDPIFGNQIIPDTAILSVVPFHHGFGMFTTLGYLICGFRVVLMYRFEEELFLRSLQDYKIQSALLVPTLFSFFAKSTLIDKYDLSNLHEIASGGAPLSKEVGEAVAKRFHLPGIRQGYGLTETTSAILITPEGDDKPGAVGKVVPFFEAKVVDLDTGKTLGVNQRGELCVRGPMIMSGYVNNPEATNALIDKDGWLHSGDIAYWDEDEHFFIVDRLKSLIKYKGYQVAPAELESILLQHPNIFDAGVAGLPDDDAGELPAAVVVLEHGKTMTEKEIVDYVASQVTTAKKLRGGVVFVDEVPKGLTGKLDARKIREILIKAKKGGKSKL

O=C(OC1Cc2c(O)cc(O)cc2OC1c1cc(O)c(O)c(O)c1)c1cc(O)c(O)c(O)c1 (configuration not stated)
inactive: all assays above
